Source: the antibiotic and cytotoxicity screens of Wong et al. (2023)
In all, about 39,000 compounds went through this assay and about 3,300 (8.5%) were called active. The sample holds actives, similar compounds and a random draw of the others, so the mix is not that of the screen.

What follows are molecules tested on HepG2 (assay: cytotoxicity call (relative viability < 0.9)). Settings: 10 µM.

Row | Compound | cytotoxicity call
1 | C[C@H](CO)N1C[C@H](C)[C@@H](CN(C)S(=O)(=O)c2cn(C)cn2)OCCCC[C@H](C)Oc2ccc(NS(C)(=O)=O)cc2C1=O | inactive
2 | C[C@H]1CN([C@@H](C)CO)C(=O)c2cc(NC(=O)Nc3ccccc3)ccc2O[C@@H]1CN(C)Cc1ccc(Cl)c(Cl)c1 | inactive
3 | C[C@@H]1CN([C@H](C)CO)C(=O)c2cc(NC(=O)Nc3ccc(C(F)(F)F)cc3)ccc2O[C@@H](C)CCCCO[C@@H]1CN(C)Cc1ccncc1 | active
4 | O=C(C[C@@H]1CC[C@H]2[C@@H](COC[C@@H](O)CN2S(=O)(=O)c2ccc(F)cc2)O1)N[C@@H]1CCN(Cc2ccccc2)C1 | inactive
5 | COc1ccccc1S(=O)(=O)N(C)C[C@H]1Oc2cc(C#CCC(C)C)ccc2S(=O)(=O)N([C@H](C)CO)C[C@@H]1C | inactive
6 | Cc1ccc(S(=O)(=O)N(C)C[C@@H]2OCCCC[C@@H](C)Oc3ccc(NC(=O)NC4CCCCC4)cc3C(=O)N([C@H](C)CO)C[C@@H]2C)cc1 | inactive
7 | CC(=O)OC1CC(OC(C)=O)C2(C)C(CC(O)C3(C)C2CCC2(C)C(c4ccoc4)OC(=O)C4OC423)C1(C)C (stereo not drawn) | inactive
8 | CCO[C@H]1[C@H]2CC[C@@H]1N(C(=O)N(C)C)CCO2 | inactive
9 | COc1ccc2cc1Oc1ccc(cc1)CC1c3c(cc4c(c3Oc3cc5c(cc3OC)CCN(C)C5C2)OCO4)CCN1C (stereo not drawn) | active
10 | C[C@H](CO)N1C[C@H](C)[C@@H](CN(C)Cc2ccncc2)OCCCC[C@H](C)Oc2ccc(NC(=O)NC3CCCCC3)cc2C1=O | inactive
11 | NC(=NC(=O)N1CCOCC1)c1ccccc1 | inactive
12 | Cc1cc2nc3c(=O)[nH]c(=O)nc-3n(C[C@@H](O)[C@@H](O)[C@@H](O)CO)c2cc1C | inactive
13 | C[C@@H]1CN([C@@H](C)CO)C(=O)Cc2cc(NS(=O)(=O)c3ccc(Cl)cc3)ccc2O[C@H]1CN(C)Cc1ccc(-c2ccccc2)cc1 | active
14 | C[C@@H]1CN([C@@H](C)CO)C(=O)c2cc(NC(=O)Nc3ccc4c(c3)OCO4)ccc2O[C@@H]1CN(C)Cc1ccc(Cl)c(Cl)c1 | active
15 | C[C@@H]1CN([C@@H](C)CO)S(=O)(=O)c2ccc(Br)cc2O[C@@H]1CN(C)CC1CCOCC1 | inactive
16 | Cc1noc(C)c1NC(=O)N[C@@H]1CC[C@H](CC(=O)NCCCN(C)C)O[C@H]1CO | inactive
17 | CN1CCC(OC(c2ccccc2)c2ccccc2)CC1.Cl | inactive
18 | COc1ccc(S(=O)(=O)N(C)C[C@@H]2OCCCC[C@@H](C)Oc3ccc(NC(=O)CCC(F)(F)F)cc3C(=O)N([C@H](C)CO)C[C@H]2C)cc1 | inactive
